Source: PubChem BioAssay AID1159580 (chemical genetic matrix, 2015)
The whole screen tested about 5,500 compounds, of which about 2,000 (36%) were called active. Roughly 18% stayed inconclusive and do not appear here. Cut-off read from the data, not from the text of the source: active = normalized growth mostly below about 0.91 (no sharp cut-off); inconclusive = no clear call, values can overlap the other calls; inactive = mostly above about 0.92. The list shows a part of the results.

Assay: chemical genetic growth profiling, strain panel (AID 1159580);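 note: tested at 20 µM; growth read once vehicle control cultures reached saturation at 30 °C; 1 = growth at the plate median or of vehicle wells; lower values mean less growth of the strain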
Conditions: S. cerevisiae deletion strains, growth OD

Measured: normalized growth

CC(=O)O[C@H]1CCC2(C)C3=C(CCC2C1(C)C)[C@]1(C)CCC(C(C)CCC=C(C)C)[C@@]1(C)CC3 (stereo not given in full)
inactive: locus YAL021C, strain ccr4, stronger effect = lower value 1.05 | locus YAL026C, strain drs2, stronger effect = lower value 0.971 | locus YAL030W, strain snc1, stronger effect = lower value 0.996 | locus YBL061C, strain skt5, stronger effect = lower value 0.99 | locus YBR009C, strain hhf1, stronger effect = lower value 0.998 | locus YBR023C, strain chs3, stronger effect = lower value 0.984 | locus YBR171W, strain sec66, stronger effect = lower value 0.994 | locus YBR231C, strain swc5, stronger effect = lower value 0.961 | locus YBR279W, strain paf1, stronger effect = lower value 0.996 | locus YCL011C, strain gbp2, stronger effect = lower value 1.01 | locus YCL016C, strain dcc1, stronger effect = lower value 1.01 | locus YCL061C, strain MRC1, stronger effect = lower value 0.995 | locus YCL069W, strain vba3, stronger effect = lower value 0.999 | locus YCR088W, strain abp1, stronger effect = lower value 1 | locus YDL005C, strain med2, stronger effect = lower value 0.983 | locus YDL040C, strain nat1, stronger effect = lower value 0.991 | locus YDR001C, strain nth1, stronger effect = lower value 1.01 | locus YDR069C, strain doa4, stronger effect = lower value 0.966 | locus YDR137W, strain rgp1, stronger effect = lower value 0.957 | locus YDR159W, strain sac3, stronger effect = lower value 0.965 | locus YDR195W, strain ref2 0.958 | locus YDR297W, strain sur2, stronger effect = lower value 0.993 | locus YDR334W, strain swr1, stronger effect = lower value 1 | locus YDR335W, strain msn5, stronger effect = lower value 1.01 | locus YDR392W, strain spt3, stronger effect = lower value 0.979 | locus YEL003W, strain gim4, stronger effect = lower value 0.969 | locus YEL037C, strain rad23, stronger effect = lower value 0.999 | locus YEL061C, strain CIN8 (second series), stronger effect = lower value 1.01 | locus YER015W, strain faa2, stronger effect = lower value 0.996 | locus YER016W, strain bim1, stronger effect = lower value 0.995 | locus YER111C, strain swi4, stronger effect = lower value 0.986 | locus YER155C, strain BEM2 (second series), stronger effect = lower value 1.02 | locus YFR010W, strain ubp6, stronger effect = lower value 0.97 | locus YGL167C, strain pmr1, stronger effect = lower value 0.99 | locus YGL173C, strain kem1, stronger effect = lower value 0.971 | locus YGL227W, strain vid30, stronger effect = lower value 0.996 | locus YGL240W, strain doc1, stronger effect = lower value 0.988 | locus YGL253W, strain hxk2, stronger effect = lower value 0.933 | locus YHR013C, strain ard1, stronger effect = lower value 1.02 | locus YHR027C, strain rpn1, stronger effect = lower value 0.993 | locus YHR030C, strain SLT2, stronger effect = lower value 0.968 | locus YHR079C, strain IRE1, stronger effect = lower value 0.994 | locus YHR142W, strain chs7, stronger effect = lower value 0.994 | locus YJL092W, strain hpr5, stronger effect = lower value 0.996 | locus YJL095W, strain BCK1 (second series), stronger effect = lower value 0.999 | locus YJL095W, strain BCK1, stronger effect = lower value 0.956 | locus YJL115W, strain asf1, stronger effect = lower value 0.987 | locus YJL129C, strain trk1, stronger effect = lower value 0.977 | locus YJL154C, strain vps35, stronger effect = lower value 0.999 | locus YJL164C, strain tpk1, stronger effect = lower value 1.03 | locus YJL166W, strain qcr8, stronger effect = lower value 0.98 | locus YJL187C, strain SWE1, stronger effect = lower value 0.997 | locus YJR066W, strain TOR1, stronger effect = lower value 0.937 | locus YKL160W, strain elf1, stronger effect = lower value 1.03 | locus YKR026C, strain gcn3, stronger effect = lower value 0.992 | locus YKR091W, strain srl3, stronger effect = lower value 1 | locus YLL001W, strain dnm1, stronger effect = lower value 0.958 | locus YLL026W, stronger effect = lower value 1 | locus YLL041C, strain sdh2, stronger effect = lower value 1 | locus YLR027C, strain aat2, stronger effect = lower value 1 | locus YLR113W, strain HOG1, stronger effect = lower value 0.957 | locus YLR221C, strain rsa3, stronger effect = lower value 0.98 | locus YLR258W, strain gsy2, stronger effect = lower value 0.999 | locus YLR262C, strain YPT6 (second series), stronger effect = lower value 0.951 | locus YLR320W, strain mms22, stronger effect = lower value 0.995 | locus YLR342W, strain FKS1, stronger effect = lower value 1 | locus YLR357W, strain rsc2, stronger effect = lower value 0.996 | locus YLR370C, strain arc18, stronger effect = lower value 0.988 | locus YLR384C, strain iki3, stronger effect = lower value 0.968 | locus YML120C, strain ndi1, stronger effect = lower value 1.01 | locus YMR058W, strain fet3, stronger effect = lower value 0.975 | locus YMR125W, strain sto1, stronger effect = lower value 1.02 | locus YMR129W, stronger effect = lower value 1 | locus YMR205C, strain PFK2, stronger effect = lower value 1.03 | locus YMR231W, strain pep5, stronger effect = lower value 0.983 | locus YNL071W, strain lat1, stronger effect = lower value 1.04 | locus YNL183C, strain NPR1, stronger effect = lower value 0.896 | locus YNL209W, strain ssb2, stronger effect = lower value 1.01 | locus YNL248C, strain rpa49, stronger effect = lower value 0.97 | locus YNL322C, strain KRE1 (second series), stronger effect = lower value 0.978 | locus YNR049C, strain mso1, stronger effect = lower value 0.988 | locus YOR001W, strain rrp6, stronger effect = lower value 0.923 | locus YOR070C, strain gyp1, stronger effect = lower value 1 | locus YOR080W, strain dia2, stronger effect = lower value 0.969 | locus YOR083W, strain WHI5, stronger effect = lower value 1.02 | locus YOR106W, strain vam3, stronger effect = lower value 1.02 | locus YOR231W, strain MKK1, stronger effect = lower value 0.969 | locus YOR265W, strain rbl2, stronger effect = lower value 1.01 | locus YOR270C, strain vph1, stronger effect = lower value 0.814 | locus YOR290C, strain snf2, stronger effect = lower value 1.02 | locus YPL051W, strain arl3, stronger effect = lower value 0.989 | locus YPL078C, strain atp4, stronger effect = lower value 1.04 | locus YPL106C, strain sse1, stronger effect = lower value 1.09 | locus YPL240C, strain hsp82, stronger effect = lower value 0.994 | locus YPL256C, strain CLN2, stronger effect = lower value 0.979
